Results taken from the supplement of paper PMC6411743.
± gives the standard deviation of the averaged measurements. Targets with the largest changes are over-represented here; the source holds about 5,400 in all.

Compound: Nc1nc2c(ncn2[C@@H]2O[C@H](COP(=O)(O)OP(=O)(O)OP(=O)(O)O)[C@@H](O)[C@H]2O)c(=O)[nH]1 [guanosine triphosphate]
Assay: NP40-soluble protein abundance relative to vehicle (solubility fold change) (ratio); higher = more soluble protein in presence of GTP
In short: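 Jurkat crude lysate prepared with a Dounce homogeniser was treated at eight concentrations spanning 0.1 to 10 mM, 10 min at room temperature then 3 min at 37 °C. Solubilisation with 0.8% NP40 and benzonase and ultracentrifugation preceded TMT labelling of the supernatant for LC-MS/MS. Fold change against the detergent-processed vehicle was determined per replicate from vsn-normalised intensities, across three independent experiments.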

UniProt P17096, sequence (P17096 whole entry): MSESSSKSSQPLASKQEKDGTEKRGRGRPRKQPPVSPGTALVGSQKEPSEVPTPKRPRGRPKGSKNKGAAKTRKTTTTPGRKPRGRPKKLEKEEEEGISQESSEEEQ
UniProt P09651, sequence (P09651 whole entry): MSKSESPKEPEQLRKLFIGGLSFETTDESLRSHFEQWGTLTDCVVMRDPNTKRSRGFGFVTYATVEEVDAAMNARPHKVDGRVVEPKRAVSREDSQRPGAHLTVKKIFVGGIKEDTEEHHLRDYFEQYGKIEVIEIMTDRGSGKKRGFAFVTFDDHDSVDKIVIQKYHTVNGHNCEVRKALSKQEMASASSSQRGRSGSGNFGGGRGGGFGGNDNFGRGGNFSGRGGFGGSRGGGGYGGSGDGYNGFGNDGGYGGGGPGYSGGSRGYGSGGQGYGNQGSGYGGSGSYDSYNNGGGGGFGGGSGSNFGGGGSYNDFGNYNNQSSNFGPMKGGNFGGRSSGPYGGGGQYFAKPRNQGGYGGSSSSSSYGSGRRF
UniProt O43615, sequence (O43615 whole entry): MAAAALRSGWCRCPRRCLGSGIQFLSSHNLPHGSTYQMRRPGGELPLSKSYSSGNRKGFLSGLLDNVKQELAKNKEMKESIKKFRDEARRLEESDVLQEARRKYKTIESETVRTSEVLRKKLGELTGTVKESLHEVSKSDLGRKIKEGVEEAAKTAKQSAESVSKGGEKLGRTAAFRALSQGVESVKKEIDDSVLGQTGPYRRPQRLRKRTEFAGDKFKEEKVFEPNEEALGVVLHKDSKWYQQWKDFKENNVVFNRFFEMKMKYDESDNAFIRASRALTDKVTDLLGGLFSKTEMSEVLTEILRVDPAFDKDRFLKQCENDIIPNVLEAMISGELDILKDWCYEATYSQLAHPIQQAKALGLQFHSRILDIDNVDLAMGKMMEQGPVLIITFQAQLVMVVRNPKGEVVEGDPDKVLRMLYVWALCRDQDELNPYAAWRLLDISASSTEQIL
UniProt P67936, sequence (P67936 whole entry, one chain of several): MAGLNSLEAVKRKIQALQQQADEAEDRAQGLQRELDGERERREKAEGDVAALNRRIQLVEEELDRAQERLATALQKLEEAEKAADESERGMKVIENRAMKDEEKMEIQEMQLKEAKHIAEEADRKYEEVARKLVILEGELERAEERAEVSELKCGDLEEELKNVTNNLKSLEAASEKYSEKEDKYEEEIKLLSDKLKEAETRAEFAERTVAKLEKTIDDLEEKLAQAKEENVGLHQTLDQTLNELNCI
UniProt Q13227, sequence (Q13227 whole entry, one chain of several): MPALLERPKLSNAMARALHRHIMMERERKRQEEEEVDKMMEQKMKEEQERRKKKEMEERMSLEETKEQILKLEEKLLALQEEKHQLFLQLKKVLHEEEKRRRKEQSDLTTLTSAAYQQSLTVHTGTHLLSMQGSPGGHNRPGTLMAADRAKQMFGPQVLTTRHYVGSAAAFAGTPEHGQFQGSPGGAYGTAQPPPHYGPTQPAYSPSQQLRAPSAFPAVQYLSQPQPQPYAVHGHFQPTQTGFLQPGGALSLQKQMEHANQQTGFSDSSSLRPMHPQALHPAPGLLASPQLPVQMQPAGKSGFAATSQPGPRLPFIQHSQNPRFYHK
UniProt O14980, sequence (O14980 whole entry): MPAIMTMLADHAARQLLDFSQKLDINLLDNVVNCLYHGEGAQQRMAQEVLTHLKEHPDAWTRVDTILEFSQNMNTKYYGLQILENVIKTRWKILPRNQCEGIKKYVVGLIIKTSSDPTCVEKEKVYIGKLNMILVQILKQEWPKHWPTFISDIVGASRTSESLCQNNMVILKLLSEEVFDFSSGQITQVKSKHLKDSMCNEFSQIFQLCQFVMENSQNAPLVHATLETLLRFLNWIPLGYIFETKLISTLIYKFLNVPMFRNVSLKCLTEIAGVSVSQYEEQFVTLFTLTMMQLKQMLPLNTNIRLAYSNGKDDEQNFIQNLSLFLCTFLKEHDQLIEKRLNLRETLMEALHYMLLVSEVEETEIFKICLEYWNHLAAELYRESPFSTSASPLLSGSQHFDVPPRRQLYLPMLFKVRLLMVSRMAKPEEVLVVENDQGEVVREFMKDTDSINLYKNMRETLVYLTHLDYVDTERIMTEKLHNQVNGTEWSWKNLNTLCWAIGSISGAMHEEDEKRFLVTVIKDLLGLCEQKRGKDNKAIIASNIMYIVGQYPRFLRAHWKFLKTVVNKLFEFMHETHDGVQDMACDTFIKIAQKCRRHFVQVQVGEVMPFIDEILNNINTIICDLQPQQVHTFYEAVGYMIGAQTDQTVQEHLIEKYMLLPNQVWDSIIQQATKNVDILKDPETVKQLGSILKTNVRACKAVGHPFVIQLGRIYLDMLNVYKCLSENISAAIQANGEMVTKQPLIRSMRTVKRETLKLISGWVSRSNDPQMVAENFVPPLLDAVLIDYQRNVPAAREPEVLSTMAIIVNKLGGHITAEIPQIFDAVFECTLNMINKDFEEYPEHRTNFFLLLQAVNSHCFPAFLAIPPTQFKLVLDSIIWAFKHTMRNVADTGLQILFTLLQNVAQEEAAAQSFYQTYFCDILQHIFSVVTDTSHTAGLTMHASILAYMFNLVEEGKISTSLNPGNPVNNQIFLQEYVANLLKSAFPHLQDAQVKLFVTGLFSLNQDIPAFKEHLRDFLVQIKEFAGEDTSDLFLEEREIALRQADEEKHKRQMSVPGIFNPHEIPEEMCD
UniProt P10768, sequence (P10768 whole entry): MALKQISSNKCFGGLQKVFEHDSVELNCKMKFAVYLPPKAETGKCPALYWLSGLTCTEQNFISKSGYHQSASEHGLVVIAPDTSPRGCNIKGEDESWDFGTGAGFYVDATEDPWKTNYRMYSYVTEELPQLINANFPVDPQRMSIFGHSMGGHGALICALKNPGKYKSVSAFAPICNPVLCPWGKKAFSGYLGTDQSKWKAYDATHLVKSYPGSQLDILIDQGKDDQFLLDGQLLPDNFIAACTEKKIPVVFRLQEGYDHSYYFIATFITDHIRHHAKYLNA
UniProt Q9C037, sequence (Q9C037 whole entry, one chain of several): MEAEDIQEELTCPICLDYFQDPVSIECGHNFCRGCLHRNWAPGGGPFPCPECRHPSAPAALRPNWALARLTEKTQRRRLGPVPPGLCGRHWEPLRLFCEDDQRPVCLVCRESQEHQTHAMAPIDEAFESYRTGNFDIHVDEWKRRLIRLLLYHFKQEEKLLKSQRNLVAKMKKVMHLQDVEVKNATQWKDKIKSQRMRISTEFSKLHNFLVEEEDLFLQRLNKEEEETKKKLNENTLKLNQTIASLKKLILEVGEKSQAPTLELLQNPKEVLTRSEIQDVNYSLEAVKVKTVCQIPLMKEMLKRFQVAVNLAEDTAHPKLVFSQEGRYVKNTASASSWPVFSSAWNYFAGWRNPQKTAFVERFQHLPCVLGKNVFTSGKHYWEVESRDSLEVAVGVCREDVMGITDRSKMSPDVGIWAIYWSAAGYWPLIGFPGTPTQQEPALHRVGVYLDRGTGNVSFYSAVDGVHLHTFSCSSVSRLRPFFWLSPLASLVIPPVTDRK
UniProt P10515, sequence (P10515 whole entry): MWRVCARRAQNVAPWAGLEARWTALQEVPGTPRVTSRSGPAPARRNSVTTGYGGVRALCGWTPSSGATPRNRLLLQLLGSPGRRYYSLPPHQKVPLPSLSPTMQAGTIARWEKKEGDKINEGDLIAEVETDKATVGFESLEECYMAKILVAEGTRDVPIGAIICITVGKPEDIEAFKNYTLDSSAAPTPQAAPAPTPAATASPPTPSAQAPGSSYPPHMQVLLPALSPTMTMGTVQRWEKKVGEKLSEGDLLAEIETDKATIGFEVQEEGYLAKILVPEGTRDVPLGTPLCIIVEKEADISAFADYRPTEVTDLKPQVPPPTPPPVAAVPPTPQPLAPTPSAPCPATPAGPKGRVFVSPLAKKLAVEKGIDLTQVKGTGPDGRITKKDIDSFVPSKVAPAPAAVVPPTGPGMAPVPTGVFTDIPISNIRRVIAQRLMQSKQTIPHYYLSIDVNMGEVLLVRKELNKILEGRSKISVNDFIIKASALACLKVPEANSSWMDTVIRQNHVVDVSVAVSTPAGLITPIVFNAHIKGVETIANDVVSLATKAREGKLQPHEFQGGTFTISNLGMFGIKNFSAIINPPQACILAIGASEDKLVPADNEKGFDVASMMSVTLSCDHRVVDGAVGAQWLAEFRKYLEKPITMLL
UniProt O96008, sequence (O96008 whole entry): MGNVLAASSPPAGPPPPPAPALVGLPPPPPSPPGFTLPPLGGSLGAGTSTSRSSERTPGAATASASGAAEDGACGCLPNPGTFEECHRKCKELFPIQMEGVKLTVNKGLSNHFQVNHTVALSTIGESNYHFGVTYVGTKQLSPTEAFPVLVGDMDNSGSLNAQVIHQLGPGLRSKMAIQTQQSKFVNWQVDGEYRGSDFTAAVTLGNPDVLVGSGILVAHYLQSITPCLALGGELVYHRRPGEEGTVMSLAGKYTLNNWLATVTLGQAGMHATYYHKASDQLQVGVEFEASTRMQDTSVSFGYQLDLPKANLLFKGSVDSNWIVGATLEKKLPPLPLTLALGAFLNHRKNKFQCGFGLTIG
UniProt P00387, sequence (P00387 whole entry): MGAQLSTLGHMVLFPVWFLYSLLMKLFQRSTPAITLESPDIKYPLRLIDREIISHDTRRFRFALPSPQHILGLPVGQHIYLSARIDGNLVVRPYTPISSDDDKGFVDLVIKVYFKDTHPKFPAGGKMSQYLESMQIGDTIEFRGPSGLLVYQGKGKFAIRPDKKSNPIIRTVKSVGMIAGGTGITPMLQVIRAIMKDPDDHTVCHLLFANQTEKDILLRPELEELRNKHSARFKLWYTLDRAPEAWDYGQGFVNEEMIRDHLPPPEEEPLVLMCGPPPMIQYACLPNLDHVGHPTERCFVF

Target	NP40-soluble protein abundance (concentration: 0.1mM)	NP40-soluble protein abundance (concentration: 0.5mM)	NP40-soluble protein abundance (concentration: 1mM)	NP40-soluble protein abundance (concentration: 2mM)	NP40-soluble protein abundance (concentration: 4mM)	NP40-soluble protein abundance (concentration: 6mM)	NP40-soluble protein abundance (concentration: 8mM)	NP40-soluble protein abundance (concentration: 10mM)
I3L3Y9|I3L4X7|Q13227|Q13227-2 (UniProt Q13227)	0.978 ± 0.059	0.878 ± 0.0093	1.01 ± 0.13	1.01 ± 0.072	1.02 ± 0.11	1.06 ± 0.11	1.03 ± 0.13	1.08 ± 0.14
UniProt P26368|P26368-2	1.21 ± 0.06	1.64 ± 0.23	1.67 ± 0.25	1.69 ± 0.25	1.7 ± 0.29	1.75 ± 0.25	1.73 ± 0.29	1.71 ± 0.26
DLAT (UniProt P10515)	1.11 ± 0.22	1.28 ± 0.39	1.47 ± 0.56	1.85 ± 0.82	2.12 ± 1.1	2.06 ± 1.1	1.98 ± 0.98	1.91 ± 0.99
UniProt O75400|O75400-2|O75400-3	1.02 ± 0.05	1.11 ± 0.036	1.23 ± 0.083	1.25 ± 0.076	1.37 ± 0.21	1.52 ± 0.24	1.81 ± 0.37	1.89 ± 0.41
XPO1 (UniProt O14980)	1.01 ± 0.027	1.02 ± 0.033	0.936 ± 0.022	0.926 ± 0.072	0.916 ± 0.054	0.918 ± 0.033	0.882 ± 0.023	0.848 ± 0.044
J3QT87|Q96SW2|Q96SW2-2 (UniProt Q96SW2)	1.07 ± 0.084	1.07 ± 0.1	0.979 ± 0.034	1.03 ± 0.12	1.05 ± 0.061	1.04 ± 0.1	0.946 ± 0.047	0.931 ± 0.039
K7EQW8|P67936|K7ERG3 (UniProt P67936)	0.803 ± 0.15	0.716 ± 0.089	1.39 ± 0.5	1.19 ± 0.29	1.27 ± 0.27	1.27 ± 0.21	1.15 ± 0.34	1.83 ± 0.49
TOMM40 (UniProt O96008)	1.01 ± 0.045	1.04 ± 0.031	0.953 ± 0.041	0.967 ± 0.018	0.946 ± 0.043	0.936 ± 0.037	0.939 ± 0.077	0.905 ± 0.061
ESD (UniProt P10768)	0.959 ± 0.015	0.958 ± 0.032	0.924 ± 0.032	0.876 ± 0.025	0.882 ± 0.034	0.897 ± 0.04	0.875 ± 0.044	0.839 ± 0.059
UniProt P09651|P09651-2	1.03 ± 0.067	1.11 ± 0.082	1.17 ± 0.11	1.16 ± 0.065	1.16 ± 0.08	1.22 ± 0.089	1.3 ± 0.22	1.25 ± 0.16
UniProt P00387|P00387-2|P00387-3	1.11 ± 0.13	1.1 ± 0.14	0.945 ± 0.11	0.947 ± 0.15	0.938 ± 0.14	0.925 ± 0.14	0.882 ± 0.1	0.853 ± 0.14
TIMM44 (UniProt O43615)	0.992 ± 0.035	0.989 ± 0.041	0.993 ± 0.057	0.946 ± 0.058	0.954 ± 0.09	0.914 ± 0.082	0.946 ± 0.058	0.93 ± 0.064
H7C0Q6|Q9C037|Q9C037-2|Q9C037-3 (UniProt Q9C037)	1.08 ± 0.076	1.037 ± 0.0073	1.03 ± 0.068	0.998 ± 0.052	0.968 ± 0.069	0.981 ± 0.063	0.979 ± 0.07	0.918 ± 0.074
UniProt P17096|P17096-2	1.06 ± 0.062	1.06 ± 0.12	1.21 ± 0.081	1.33 ± 0.12	1.37 ± 0.14	1.69 ± 0.3	1.55 ± 0.21	2.02 ± 0.076
